Laboratory results from PubChem BioAssay (EPA / NIEHS).
“And” between values parts separate entries of the source, which are not always exact repeats. Identical values can stand only once. The source holds several records for some structures; these can differ, active in one and inactive in another. The source made the active and inactive calls. How the source made its calls: active means hit-call score of the fitted dose curve at least 0.9, where 1 is the maximum; inactive means score below 0.9.

Key:
[1] = ATG_GLI_CIS: Attagene CIS-FACTORIAL HepG2 Assay for human Zinc Finger Protein GLI1 (AID 2282945); conditions: HepG2, Attagene cis-factorial reporter mRNA, GLI element; actives raise or lower the signal
In short: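 Bidirectional curve fits relative to DMSO, using reporter mRNA levels from RT-PCR plus capillary electrophoresis. Cells were HepG2 transiently carrying cis-regulated reporter constructs, harvested 24 h after dosing.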

[2] = target: Bile acid receptor (Homo sapiens) (UniProt Q96RI1); experiment: ATG_IR1_CIS: Attagene CIS-FACTORIAL HepG2 Assay for human Nuclear Receptor Subfamily 1 Group H Member 4 (NR1H4), IR1 submotif (AID 2282946); conditions: IR1 reporter transcription, actives raise or lower the signal
In short: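 HepG2 cells transiently transfected with multiplexed cis-element reporter units read endogenous transcription factor activity. After 24 h compound exposure, reporter mRNA was quantified by RT-PCR, fluorescent labelling, HpaI digestion and capillary electrophoresis; bidirectional fitting versus DMSO baseline.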

[3] = ATG_GRE_CIS: Attagene CIS-FACTORIAL HepG2 Assay for human Glucocorticoid Response Elements (GRE) (AID 2282947); conditions: HepG2 GRE cis-reporter, Attagene multiplex mRNA; actives raise or lower the signal
In short: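 Reporter transcripts read by RT-PCR with capillary electrophoresis fluorescence after a 24 h chemical exposure of HepG2 cells transiently transfected with multiple cis-element reporter units. Gain or loss fitted against DMSO.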

[4] = ATG_ISRE_CIS: Attagene CIS-FACTORIAL HepG2 Assay for human Interferon Regulatory Factor 1 (IRF1) binding to an Interferon-Stimulated Response Element (ISRE) (AID 2282948); conditions: HepG2 ISRE cis-reporter (Attagene), mRNA transcription readout; actives raise or lower the signal
In short: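 Uses HepG2 liver cells transfected with cis-regulated reporters and measures mRNA 24 h post-dosing through RT-PCR, primer-extension labelling and capillary electrophoresis, with DMSO as negative control.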

[5] = ATG_M_32_CIS: Attagene CIS-FACTORIAL HepG2 Assay for M32 Transcription Factor (Internal Marker) (AID 2282949); conditions: HepG2 Attagene cis-factorial M32 reporter, mRNA; actives raise or lower the signal;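 further: background control marker of the multiplexed CIS panel rather than a real target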
In short: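 HepG2 human liver cells transiently transfected with cis-promoter-driven multiple reporter transcription units, dosed 24 h. Reporter mRNA quantified by RT-PCR, FAM-labelled primer extension, HpaI digest and capillary electrophoresis; bidirectional fit versus DMSO baseline.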

[6] = ATG_M_06_CIS: Attagene CIS-FACTORIAL HepG2 Assay for M06 Transcription Factor (Internal Marker) (AID 2282950); conditions: HepG2 Attagene CIS-FACTORIAL M06 internal marker reporter; actives raise or lower the signal
In short: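 Measured 24 h post-dosing in transiently transfected HepG2 cells, this internal-marker endpoint reports reporter mRNA via RT-PCR with fluorescent primer extension and capillary electrophoresis. DMSO served as negative control and baseline for bidirectional fitting.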

[7] = target: Hypoxia-inducible factor 1-alpha (Homo sapiens) (UniProt Q16665); experiment: ATG_HIF1a_CIS: Attagene CIS-FACTORIAL HepG2 Assay for human Hypoxia Inducible Factor 1 (HIF1A) (AID 2282951); conditions: HepG2 Attagene cis-factorial HIF1a reporter transcription; actives raise or lower the signal
In short: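 Dosed 24 h, transfected HepG2 cells yielded total RNA whose reporter transcripts were RT-PCR-amplified and sized by capillary electrophoresis using fluorescent labelling; DMSO defined baseline, with gain and loss of signal both fitted.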

[8] = target: Hepatocyte nuclear factor 6 (Homo sapiens) (UniProt Q9UBC0); experiment: ATG_HNF6_CIS: Attagene CIS-FACTORIAL HepG2 Assay for human Hepatocyte Nuclear Factor 6 (HNF6) (AID 2282952); conditions: HepG2 Attagene cis-factorial HNF6 reporter transcription; actives raise or lower the signal
In short: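 Endogenous factor activity read in transiently transfected HepG2 via promoter-regulated reporter transcripts. RNA harvested 24 h post-dosing, reverse-transcribed, PCR-amplified, FAM-labelled, HpaI-digested and resolved by capillary electrophoresis; fitted in both directions against DMSO.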

[9] = target: Heat shock factor protein 1 (Homo sapiens) (UniProt Q00613); experiment: ATG_HSE_CIS: Attagene CIS-FACTORIAL HepG2 Assay for human Heat Shock Transcription Factor 1 (HSE) (AID 2282953); conditions: HepG2 HSE cis-reporter, Attagene RNA transcription; actives raise or lower the signal
In short: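 Reporter mRNA induction in HepG2 is measured 24 h after dosing, using transiently transfected multiplexed cis-regulated reporter units. Signal comes from capillary electrophoresis of labelled RT-PCR products, with DMSO as negative control.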

[10] = ATG_MRE_CIS: Attagene CIS-FACTORIAL HepG2 Assay for human Metal Responsive Element (MRE) (AID 2282954); conditions: HepG2 MRE cis-reporter transcription, Attagene multiplex; actives raise or lower the signal
In short: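 Endogenous MRE-dependent transcription read as reporter mRNA in transiently transfected human HepG2 cells at 24 h. RNA reverse-transcribed, PCR-amplified, labelled and resolved by capillary electrophoresis; gain or loss relative to DMSO.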

[11] = ATG_PBREM_CIS: Attagene CIS-FACTORIAL HepG2 Assay for human Phenobarbital-responsive Enhancer Module (PBREM) (AID 2282955); conditions: HepG2 PBREM cis-reporter, Attagene multiplexed transcription; actives raise or lower the signal
In short: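 Transfected liver-derived HepG2 cells exposed 24 h; PBREM reporter transcript quantified via RT-PCR and capillary electrophoresis, with activity in either direction referenced to DMSO.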

[12] = target: Paired box protein Pax-6 (Homo sapiens) (UniProt P26367); experiment: ATG_Pax6_CIS: Attagene CIS-FACTORIAL HepG2 Assay for human Paired Box 6 (PAX6) (AID 2282956); conditions: HepG2 CIS-FACTORIAL PAX6 reporter transcription, RNA readout; actives raise or lower the signal
In short: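 DMSO-referenced bidirectional fits of reporter mRNA fluorescence; HepG2 with transient cis-promoter MRTUs, 24 h post-dose, RT-PCR plus capillary electrophoresis detection.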

[13] = ATG_PXRE_CIS: Attagene CIS-FACTORIAL HepG2 Assay for human Pregnane X Receptor Element (PXRE) (AID 2282957); conditions: HepG2 Attagene CIS-FACTORIAL PXRE reporter, mRNA; actives raise or lower the signal
In short: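 Reporter transcripts under endogenous PXR-responsive cis-regulation quantified from total RNA of transfected HepG2 cells 24 h post-dosing, via RT-PCR with fluorescent primer extension and capillary electrophoresis. Gain or loss of signal fitted against DMSO baseline.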

[14] = ATG_PPRE_CIS: Attagene CIS-FACTORIAL HepG2 Assay for human Peroxisome Proliferator-activated Response Element (PPRE) (AID 2282958); conditions: HepG2 PPRE cis-element reporter, Attagene transcription factor profiling; actives raise or lower the signal
In short: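 Measured endpoint: PPRE-controlled reporter mRNA, detected by RT-PCR and capillary electrophoresis fluorescence, from transiently transfected HepG2 cells 24 h after dosing. Curves fitted in both directions using DMSO baseline.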

[15] = ATG_Sox_CIS: Attagene CIS-FACTORIAL HepG2 Assay for human SRY-box transcription factor (SOX) (AID 2282960); conditions: HepG2 Attagene cis-factorial SOX reporter, mRNA; actives raise or lower the signal
In short: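 Gain- or loss-of-signal endpoint, fitted bidirectionally with DMSO as negative control. Based on reporter mRNA from transfected HepG2 cells harvested 24 h post-treatment and quantified via RT-PCR and capillary electrophoresis.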

[16] = target: Transcription factor Sp1 (Homo sapiens) (UniProt P08047); experiment: ATG_Sp1_CIS: Attagene CIS-FACTORIAL HepG2 Assay for human Specificity Protein 1 (Sp1) (AID 2282961); conditions: HepG2 Sp1 cis-reporter transcription, actives raise or lower the signal
In short: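 Endpoint reflects endogenous Sp1 transcriptional activity, not an exogenous fusion protein: HepG2 cells with transfected cis-regulated reporters, 24 h dosing, RT-PCR/capillary electrophoresis mRNA read-out, DMSO-normalised bidirectional fit.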

[17] = ATG_SREBP_CIS: Attagene CIS-FACTORIAL HepG2 Assay for human Sterol Regulatory Element Binding (SREBP) (AID 2282962); conditions: HepG2 Attagene cis-factorial SREBP reporter, mRNA; actives raise or lower the signal
In short: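 In this cis-format assay, HepG2 liver cells express reporters controlled by promoter elements responsive to native transcription factors. Exposure lasts 24 h; reporter mRNA fluorescence from capillary electrophoresis gives the signal, fitted bidirectionally against DMSO.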

[18] = ATG_TA_CIS: Attagene CIS-FACTORIAL HepG2 Assay for human TA Basal Promoter (AID 2282964); conditions: HepG2 Attagene CIS-factorial TA basal promoter reporter; actives raise or lower the signal
In short: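 Cis-factorial format in HepG2: reporters report endogenous factors, not chimeric Gal4 fusions. After 24 h treatment, reporter transcripts were measured by RT-PCR-capillary electrophoresis fluorescence, analysed bidirectionally versus DMSO.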

[19] = target: Signal transducer and activator of transcription 3 (Homo sapiens) (UniProt P40763); experiment: ATG_STAT3_CIS: Attagene CIS-FACTORIAL HepG2 Assay for human Signal Transducer and Activator of Transcription 3 (STAT3) (AID 2282963); conditions: HepG2, Attagene cis-factorial STAT3 reporter transcription; actives raise or lower the signal
In short: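 Readout is reporter transcript quantified by RT-PCR and capillary electrophoresis, with 6-FAM primer extension and HpaI digestion. Total RNA is taken 24 h after dosing transiently transfected HepG2 carrying cis-regulated reporter units. Bidirectional fit against DMSO.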

Sequence of Signal transducer and activator of transcription 3 (Homo sapiens) (P40763 whole entry, looked up): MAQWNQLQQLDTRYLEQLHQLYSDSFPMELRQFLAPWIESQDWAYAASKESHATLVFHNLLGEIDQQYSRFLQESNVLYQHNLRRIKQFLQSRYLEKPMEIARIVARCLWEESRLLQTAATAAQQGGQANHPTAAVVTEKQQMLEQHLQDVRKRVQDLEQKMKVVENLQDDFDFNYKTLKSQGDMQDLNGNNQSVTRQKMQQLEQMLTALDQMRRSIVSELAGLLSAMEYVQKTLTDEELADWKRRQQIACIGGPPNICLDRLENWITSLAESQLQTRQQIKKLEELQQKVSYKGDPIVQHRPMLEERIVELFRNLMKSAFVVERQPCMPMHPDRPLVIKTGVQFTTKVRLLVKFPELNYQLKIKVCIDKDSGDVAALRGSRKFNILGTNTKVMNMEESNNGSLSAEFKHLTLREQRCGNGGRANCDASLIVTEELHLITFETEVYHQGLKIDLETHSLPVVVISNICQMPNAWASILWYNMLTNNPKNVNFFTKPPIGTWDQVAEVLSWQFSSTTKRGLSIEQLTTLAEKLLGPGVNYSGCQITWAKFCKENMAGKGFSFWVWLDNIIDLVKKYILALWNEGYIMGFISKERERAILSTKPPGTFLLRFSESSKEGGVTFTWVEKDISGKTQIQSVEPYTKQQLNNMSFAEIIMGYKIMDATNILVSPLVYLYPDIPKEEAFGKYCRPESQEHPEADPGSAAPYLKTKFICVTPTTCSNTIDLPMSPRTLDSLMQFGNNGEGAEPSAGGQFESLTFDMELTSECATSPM
Sequence of Hepatocyte nuclear factor 6 (Homo sapiens) (Q9UBC0 whole entry, looked up): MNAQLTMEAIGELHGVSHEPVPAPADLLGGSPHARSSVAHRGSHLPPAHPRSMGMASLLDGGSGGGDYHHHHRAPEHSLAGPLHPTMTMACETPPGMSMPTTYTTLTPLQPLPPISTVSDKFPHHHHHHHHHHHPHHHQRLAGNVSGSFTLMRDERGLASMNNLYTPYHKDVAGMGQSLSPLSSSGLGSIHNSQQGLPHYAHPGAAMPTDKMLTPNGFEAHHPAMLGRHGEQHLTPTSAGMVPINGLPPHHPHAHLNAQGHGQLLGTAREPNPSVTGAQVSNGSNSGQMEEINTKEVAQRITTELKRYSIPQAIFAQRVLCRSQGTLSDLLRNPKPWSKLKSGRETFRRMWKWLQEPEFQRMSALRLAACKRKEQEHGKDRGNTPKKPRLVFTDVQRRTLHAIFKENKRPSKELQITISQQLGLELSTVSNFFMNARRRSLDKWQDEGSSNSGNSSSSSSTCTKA
Sequence of Paired box protein Pax-6 (Homo sapiens) (P26367 whole entry, looked up): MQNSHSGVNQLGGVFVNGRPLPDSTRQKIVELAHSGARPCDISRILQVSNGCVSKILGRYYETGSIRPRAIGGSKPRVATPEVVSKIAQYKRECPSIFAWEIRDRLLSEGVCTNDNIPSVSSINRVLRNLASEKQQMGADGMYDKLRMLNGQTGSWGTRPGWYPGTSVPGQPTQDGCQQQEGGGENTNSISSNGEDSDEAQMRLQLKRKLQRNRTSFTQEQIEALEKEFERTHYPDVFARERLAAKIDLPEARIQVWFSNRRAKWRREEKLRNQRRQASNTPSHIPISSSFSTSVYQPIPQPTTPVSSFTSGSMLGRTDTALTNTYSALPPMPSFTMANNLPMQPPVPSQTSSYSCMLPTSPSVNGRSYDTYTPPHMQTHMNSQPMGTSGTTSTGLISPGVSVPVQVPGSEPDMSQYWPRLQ
Sequence of Bile acid receptor (Homo sapiens) (Q96RI1 whole entry, looked up): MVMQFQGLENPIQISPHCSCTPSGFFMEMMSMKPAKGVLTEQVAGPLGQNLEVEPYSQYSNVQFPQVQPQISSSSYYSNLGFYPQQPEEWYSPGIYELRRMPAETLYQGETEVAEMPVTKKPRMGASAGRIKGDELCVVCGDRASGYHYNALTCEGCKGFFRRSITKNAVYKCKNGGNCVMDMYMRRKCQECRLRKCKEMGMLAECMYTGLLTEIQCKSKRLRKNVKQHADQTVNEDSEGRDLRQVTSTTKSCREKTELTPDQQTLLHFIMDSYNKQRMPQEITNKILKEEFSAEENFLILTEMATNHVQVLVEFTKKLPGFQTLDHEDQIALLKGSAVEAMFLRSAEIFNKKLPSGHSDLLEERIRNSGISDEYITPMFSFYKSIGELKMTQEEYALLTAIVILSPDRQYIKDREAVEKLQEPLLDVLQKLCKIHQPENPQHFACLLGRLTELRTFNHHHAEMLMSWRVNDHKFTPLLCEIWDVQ
Sequence of Heat shock factor protein 1 (Homo sapiens) (Q00613 whole entry, looked up): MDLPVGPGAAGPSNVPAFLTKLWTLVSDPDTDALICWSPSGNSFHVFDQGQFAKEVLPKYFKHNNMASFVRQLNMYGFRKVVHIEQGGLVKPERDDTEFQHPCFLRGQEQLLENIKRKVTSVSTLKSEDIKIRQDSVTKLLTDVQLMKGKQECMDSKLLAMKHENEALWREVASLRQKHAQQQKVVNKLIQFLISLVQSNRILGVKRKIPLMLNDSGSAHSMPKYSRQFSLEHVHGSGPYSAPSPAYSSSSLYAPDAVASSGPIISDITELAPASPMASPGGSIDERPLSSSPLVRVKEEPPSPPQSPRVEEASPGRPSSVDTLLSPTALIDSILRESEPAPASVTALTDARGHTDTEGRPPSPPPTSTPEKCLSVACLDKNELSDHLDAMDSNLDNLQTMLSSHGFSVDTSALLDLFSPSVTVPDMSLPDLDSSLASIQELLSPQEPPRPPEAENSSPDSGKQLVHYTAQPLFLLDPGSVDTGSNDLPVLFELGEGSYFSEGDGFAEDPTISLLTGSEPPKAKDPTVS
Sequence of Transcription factor Sp1 (Homo sapiens) (P08047 whole entry, looked up, the tested form may be a part): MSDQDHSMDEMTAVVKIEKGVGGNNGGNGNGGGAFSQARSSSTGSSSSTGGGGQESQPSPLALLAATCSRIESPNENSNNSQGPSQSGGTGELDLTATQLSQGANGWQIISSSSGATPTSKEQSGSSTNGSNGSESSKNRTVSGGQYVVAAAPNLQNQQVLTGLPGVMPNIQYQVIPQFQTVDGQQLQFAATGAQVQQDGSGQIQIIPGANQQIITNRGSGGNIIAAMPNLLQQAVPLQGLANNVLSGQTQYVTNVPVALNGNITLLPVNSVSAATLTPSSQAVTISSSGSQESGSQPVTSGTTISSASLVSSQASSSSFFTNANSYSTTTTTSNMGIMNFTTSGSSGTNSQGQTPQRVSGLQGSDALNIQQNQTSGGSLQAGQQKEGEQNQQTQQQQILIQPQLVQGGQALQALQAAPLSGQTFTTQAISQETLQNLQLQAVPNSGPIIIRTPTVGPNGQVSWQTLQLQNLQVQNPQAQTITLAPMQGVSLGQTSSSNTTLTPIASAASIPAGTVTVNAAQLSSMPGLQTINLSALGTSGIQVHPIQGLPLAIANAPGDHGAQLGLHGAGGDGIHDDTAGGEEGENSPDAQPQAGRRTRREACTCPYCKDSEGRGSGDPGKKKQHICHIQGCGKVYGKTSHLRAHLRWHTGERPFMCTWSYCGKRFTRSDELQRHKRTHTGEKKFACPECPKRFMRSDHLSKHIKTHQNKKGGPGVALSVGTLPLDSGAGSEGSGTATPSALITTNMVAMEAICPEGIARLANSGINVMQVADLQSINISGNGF
Sequence of Hypoxia-inducible factor 1-alpha (Homo sapiens) (Q16665 whole entry, looked up): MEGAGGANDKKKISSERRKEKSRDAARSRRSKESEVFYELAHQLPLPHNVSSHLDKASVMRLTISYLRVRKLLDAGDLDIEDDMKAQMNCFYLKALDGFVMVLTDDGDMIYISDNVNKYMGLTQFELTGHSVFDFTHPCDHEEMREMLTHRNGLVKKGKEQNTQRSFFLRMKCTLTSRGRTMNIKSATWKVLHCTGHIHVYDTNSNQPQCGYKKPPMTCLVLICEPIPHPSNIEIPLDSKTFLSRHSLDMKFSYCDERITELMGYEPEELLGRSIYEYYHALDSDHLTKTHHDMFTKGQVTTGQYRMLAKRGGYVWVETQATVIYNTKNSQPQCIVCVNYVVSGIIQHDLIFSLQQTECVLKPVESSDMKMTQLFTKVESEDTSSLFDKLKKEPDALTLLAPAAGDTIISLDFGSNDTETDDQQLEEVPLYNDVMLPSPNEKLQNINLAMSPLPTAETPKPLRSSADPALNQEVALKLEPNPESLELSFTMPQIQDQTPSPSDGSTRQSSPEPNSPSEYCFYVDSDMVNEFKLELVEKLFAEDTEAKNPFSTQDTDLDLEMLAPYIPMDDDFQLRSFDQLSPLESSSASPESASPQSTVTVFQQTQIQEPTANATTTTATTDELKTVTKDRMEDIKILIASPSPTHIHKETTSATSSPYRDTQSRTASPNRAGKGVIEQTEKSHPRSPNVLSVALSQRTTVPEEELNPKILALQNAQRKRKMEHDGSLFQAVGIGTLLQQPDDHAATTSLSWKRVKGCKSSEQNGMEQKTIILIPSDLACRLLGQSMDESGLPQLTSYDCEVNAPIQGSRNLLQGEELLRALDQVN

COc1nn(CSP(=S)(OC)OC)c(=O)s1
outcome [1]: inactive
outcome [2]: inactive
outcome [3]: inactive
outcome [4]: inactive
outcome [5]: inactive
outcome [6]: inactive
outcome [7]: inactive
outcome [8]: inactive
outcome [9]: inactive
outcome [10]: inactive
AC50 [11]: 50 µM (active)
outcome [12]: inactive
AC50 [13]: 15.6 µM (active)
outcome [14]: inactive
outcome [15]: inactive
outcome [16]: inactive
outcome [17]: inactive
outcome [18]: inactive

N#Cc1c(Cl)c(Cl)c(Cl)c(C#N)c1Cl
outcome [1]: inactive
outcome [2]: inactive
outcome [3]: inactive
outcome [4]: inactive
outcome [5]: inactive
outcome [6]: inactive
outcome [7]: inactive
outcome [8]: inactive
outcome [9]: inactive
outcome [10]: inactive
outcome [11]: inactive
outcome [12]: inactive
AC50 [13]: 0.121 µM (active)
outcome [14]: inactive
outcome [15]: inactive
outcome [16]: inactive
outcome [17]: inactive
outcome [18]: inactive

CCS(=O)(=O)c1cccnc1S(=O)(=O)NC(=O)Nc1nc(OC)cc(OC)n1
outcome [1]: inactive
outcome [2]: inactive
outcome [3]: inactive
outcome [4]: inactive
outcome [5]: inactive
outcome [6]: inactive
outcome [7]: inactive
outcome [8]: inactive
outcome [9]: inactive
outcome [10]: inactive
outcome [11]: inactive
outcome [12]: inactive
AC50 [13]: 60.5 µM (active)
outcome [13]: inactive
outcome [14]: inactive
outcome [15]: inactive
outcome [16]: inactive
outcome [17]: inactive
outcome [19]: inactive
outcome [18]: inactive

ClC1C(Cl)C(Cl)C(Cl)C(Cl)C1Cl (stereo not drawn)
outcome [1]: inactive
outcome [2]: inactive
AC50 [4]: 161 µM (active) and 58.2 µM (active)
outcome [4]: inactive
outcome [5]: inactive
outcome [6]: inactive
outcome [7]: inactive
outcome [8]: inactive
outcome [9]: inactive
AC50 [10]: 17.1 µM (active) and 100 µM (active) and 33.7 µM (active)
outcome [10]: inactive
outcome [12]: inactive
AC50 [13]: 2.93 µM (active) [middle of 4 runs]
outcome [14]: inactive
outcome [15]: inactive
AC50 [16]: 100 µM (active) and 70.3 µM (active)
outcome [16]: inactive
AC50 [17]: 67.6 µM (active)
outcome [17]: inactive
outcome [18]: inactive

CNC(=O)Oc1cccc(N=CN(C)C)c1
outcome [1]: inactive
outcome [2]: inactive
outcome [4]: inactive
outcome [5]: inactive
outcome [6]: inactive
outcome [7]: inactive
outcome [8]: inactive
outcome [9]: inactive
AC50 [10]: 72.1 µM (active)
outcome [11]: inactive
outcome [12]: inactive
outcome [13]: inactive
AC50 [14]: 32.7 µM (active)
outcome [15]: inactive
outcome [16]: inactive
AC50 [17]: 84.6 µM (active)
outcome [19]: inactive
outcome [18]: inactive

CC(C)(C)C(O)/C(=C\c1ccc(Cl)cc1Cl)n1cncn1 (stereo not drawn)
outcome [1]: inactive
outcome [2]: inactive
outcome [3]: inactive
outcome [4]: inactive
outcome [5]: inactive
outcome [6]: inactive
outcome [7]: inactive
outcome [8]: inactive
outcome [9]: inactive
AC50 [10]: 5 µM (active)
outcome [11]: inactive
outcome [12]: inactive
AC50 [13]: 5 µM (active)
outcome [14]: inactive
outcome [15]: inactive
outcome [16]: inactive
outcome [17]: inactive
outcome [19]: inactive
outcome [18]: inactive
